Data taken from PubChem BioAssay (NCATS).
Inconclusive results are not listed. Calls of active or inactive are those of the source. Unless noted, calls come from the whole dose curve; as a rule, active = well fitted cell-killing curve with a large enough effect; inconclusive = small, poorly fitted or top-dose-only effect; inactive = flat fitted curve, though single readings scatter.

What was measured:
[1] = Cell Viability - LYMP2-025 (AID 976);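 note: series mostly up to about 92 µM; plate controls were DMSO only for no effect and tetraoctylammonium bromide control for full effect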
Outline: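 In qHTS format, LYMP2-025 lymphoblastoid cells in complete culture medium received compound for 24 hr; ATP-based CellTiter-Glo signal gave viability, with AC50 derived by Hill equation.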

[2] = Cell Viability - LYMP2-002 (AID 977);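 note: series mostly up to about 92 µM; plate controls were DMSO only for no effect and 92 µM tetraoctylammonium bromide for full effect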
Outline: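 Luminescent ATP readout (CellTiter-Glo, 30 min room temperature) after 24 h compound exposure at 37 C of a human lymphoblastoid line, 2500 cells/well. AC50 values derived by standard Hill fitting of qHTS concentration-response data.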

[3] = Cell Viability - LYMP2-006 (AID 978); note: series mostly up to about 92 µM; % is set by controls: 0 for no effect and ±100 for the full control effect; nearly all actives have a fitted effect of over 60% in size
Outline: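 Potency values are Hill-fit AC50s for decreases in intracellular ATP (CellTiter-Glo luminescence). LYMP2-006 lymphoblastoid cells, 2500 per well, were exposed to compound in complete culture medium for 24 hr at 37 C.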

[4] = Cell Viability - LYMP2-007 (AID 979);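 note: cells exposed to compound for 24 h before reading; 0% = DMSO only and the negative end = 92 µM tetraoctylammonium bromide; nearly all actives have a fitted effect of over 60% in size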
Outline: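 Acute toxicity is scored as a concentration-dependent fall in intracellular ATP in human lymphoblastoid cells treated 24 hr at 37 C, measured by luciferase luminescence; Hill-equation modelling yields AC50.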

[5] = Cell Viability - LYMP2-008 (AID 980); note: % is set by controls: 0 for no effect and ±100 for the full control effect; nearly all actives have a fitted effect of over 60% in size
Outline: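 Acute cytotoxicity is scored as concentration-dependent loss of cellular ATP in a human lymphoblastoid line after 24 hr treatment at 37 C. ATP is quantified by luciferase luminescence.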

[6] = Cell Viability - LYMP2-010 (AID 981); note: % is set by controls: 0 for no effect and ±100 for the full control effect; nearly all actives have a fitted effect of over 55% in size
Outline: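 Acute toxicity is scored as a concentration-dependent loss of cellular ATP in human lymphoblastoid cells after 24 hr compound exposure in complete medium. Tetraoctylammonium bromide is the positive control.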

[7] = Cell Viability - LYMP2-012 (AID 982);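 note: cellular ATP by luciferase luminescence where a drop means cytotoxicity; cells exposed to compound for one day before reading; 0% = DMSO only and full loss = 92 µM tetraoctylammonium bromide; nearly all actives have a fitted effect of over 55% in size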
[8] = Cell Viability - LYMP2-014 (AID 983);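 note: series mostly up to about 92 µM; plate controls were DMSO only for no effect and 92 µM tetraoctylammonium bromide for full effect; nearly all actives have a fitted effect of over 50% in size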
Outline: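 Decrease in intracellular ATP after 24 hr treatment at 37 C, measured by luciferase luminescence, indicated cytotoxicity. Concentration-response data were fitted with the standard Hill equation to give AC50.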

[9] = Cell Viability - LYMP2-016 (AID 984); note: % is set by controls: 0 for no effect and ±100 for the full control effect; nearly all actives have a fitted effect of over 55% in size
Outline: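 Cytotoxicity was scored by luminescent ATP content (CellTiter-Glo) after 24 h compound exposure at 37 C of a human lymphoblastoid line at 2500 cells/well. Concentration-response data were fitted to the Hill equation for AC50.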

[10] = Cell Viability - LYMP2-018 (AID 985);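 note: compound exposure lasted 24 hr at 37 °C; plate controls were DMSO only for no effect and tetraoctylammonium bromide at 92 µM for full effect; nearly all actives have a fitted effect of over 50% in size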
Outline: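 Acute cytotoxicity is scored as a concentration-dependent drop in intracellular ATP after 24 hr exposure of the lymphoblastoid line in complete culture medium, measured by luciferase luminescence. Potency is expressed as AC50 from Hill modelling.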

[11] = Cell Viability - LYMP2-020 (AID 986);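 note: series mostly up to about 92 µM; plate controls were DMSO only for no effect and tetraoctylammonium bromide at 92 µM for full effect; nearly all actives have a fitted effect of over 55% in size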
Outline: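 Acute cytotoxicity in a human lymphoblastoid line is scored as a concentration-dependent fall in cellular ATP after 24 hr at 37 C in complete medium. The positive control is tetraoctylammonium bromide, and potency is given as Hill-fit AC50.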

[12] = Cell Viability - LYMP2-022 (AID 987)
Outline: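 Acute toxicity in a human lymphoblastoid line is scored as decreased intracellular ATP after 24 hr compound treatment at 37 C. ATP is measured by CellTiter-Glo luminescence; curves are fitted with the Hill equation to give AC50.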

[13] = Cell Viability - LYMP2-024 (AID 988);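 note: plate controls were DMSO only for no effect and 92 µM tetraoctylammonium bromide for full effect; nearly all actives have a fitted effect of over 60% in size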
Outline: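 Acute toxicity is measured as concentration-dependent loss of intracellular ATP in a human lymphoblastoid line treated 24 hours at 37 C. Luciferase luminescence quantifies ATP; AC50 values come from standard Hill-equation modelling.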

[14] = Cell Viability - LYMP2-026 (AID 989); note: % is set by controls: 0 for no effect and ±100 for the full control effect; nearly all actives have a fitted effect of over 50% in size
Outline: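 Concentration-dependent loss of intracellular ATP in human lymphoblastoid cells after 24 hr at 37 C, quantified by luciferase luminescence. AC50 derived from standard Hill equation.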

[15] = Cell Viability - LYMP1-002 - Assay at 24 hr (AID 993); note: % is set by controls: 0 for no effect and ±100 for the full control effect
Outline: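 qHTS, LYMP1-002 lymphoblastoid, 24 h cpd, 37 C, CellTiter-Glo ATP luminescence; AC50 via Hill eq.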

[16] = Cell Viability - LYMP1-002 - Assay at 40 hr (AID 994)
Outline: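 Viability in the human lymphoblastoid line was measured as intracellular ATP via CellTiter-Glo after 40 hr compound exposure. Tetraoctylammonium bromide served as positive control.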

[17] = qHTS Assay for Identification of Small Molecule Inducers of Hypoxia Response (AID 2120; active = well fitted curve in the direction sought with a large enough effect in the signal ratio, with a control signal flat, not every such curve was filed as active; the % refers to the signal ratio; note: 0% is about no effect)
Outline: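 Induction of beta-lactamase reporter activity was measured in CellSensor HRE-bla ME-180 cells after 17 h compound treatment at 37 degrees C, using CCF4 substrate and the 460nm/530nm emission ratio to derive AC50 values.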

[18] = target: Estrogen receptor (Homo sapiens) (UniProt P03372); assay: qHTS assay for small molecule agonists of estrogen receptor alpha signaling (AID 588514; calls by dose curve;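 note: 0% = vehicle only and 100% = reference agonist; nearly all actives have a fitted effect of over 70% in size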)
Estrogen receptor (Homo sapiens), sequence (P03372 whole entry, looked up): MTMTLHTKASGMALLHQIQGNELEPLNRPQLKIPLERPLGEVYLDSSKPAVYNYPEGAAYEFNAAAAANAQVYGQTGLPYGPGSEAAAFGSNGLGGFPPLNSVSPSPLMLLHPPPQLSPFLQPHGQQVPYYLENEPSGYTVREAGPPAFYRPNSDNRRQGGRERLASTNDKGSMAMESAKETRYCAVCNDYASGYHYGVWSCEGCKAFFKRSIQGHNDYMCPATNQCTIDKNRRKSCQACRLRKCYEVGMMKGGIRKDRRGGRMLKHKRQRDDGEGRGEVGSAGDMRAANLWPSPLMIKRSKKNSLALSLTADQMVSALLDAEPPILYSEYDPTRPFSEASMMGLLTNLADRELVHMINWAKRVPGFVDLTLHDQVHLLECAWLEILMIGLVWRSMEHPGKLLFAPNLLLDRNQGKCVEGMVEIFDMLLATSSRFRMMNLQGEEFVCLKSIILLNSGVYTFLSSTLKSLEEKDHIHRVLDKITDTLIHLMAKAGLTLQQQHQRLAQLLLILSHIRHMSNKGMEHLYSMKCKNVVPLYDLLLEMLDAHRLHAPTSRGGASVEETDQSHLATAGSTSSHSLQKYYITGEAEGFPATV
Outline: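 Reporter-gene assay. […] controls beta-lactamase in HEK 293 GripTite cells; after 18 hrs with compound, CCF4 substrate is added for 2 hrs and fluorescence is read.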

[19] = target: Androgen receptor (Homo sapiens) (UniProt P10275); assay: qHTS assay for small molecule agonists of androgen receptor signaling (AID 588515; active = well fitted curve in the direction sought with a large enough effect in the signal ratio, with a control signal flat; the % refers to the signal ratio; note: % is set by controls: 0 for no effect and ±100 for the full control effect); settings: AR-UAS-bla HEK293, beta-lactamase ratio, agonist 16 h; active compounds read high
Androgen receptor (Homo sapiens), sequence (P10275 whole entry, looked up): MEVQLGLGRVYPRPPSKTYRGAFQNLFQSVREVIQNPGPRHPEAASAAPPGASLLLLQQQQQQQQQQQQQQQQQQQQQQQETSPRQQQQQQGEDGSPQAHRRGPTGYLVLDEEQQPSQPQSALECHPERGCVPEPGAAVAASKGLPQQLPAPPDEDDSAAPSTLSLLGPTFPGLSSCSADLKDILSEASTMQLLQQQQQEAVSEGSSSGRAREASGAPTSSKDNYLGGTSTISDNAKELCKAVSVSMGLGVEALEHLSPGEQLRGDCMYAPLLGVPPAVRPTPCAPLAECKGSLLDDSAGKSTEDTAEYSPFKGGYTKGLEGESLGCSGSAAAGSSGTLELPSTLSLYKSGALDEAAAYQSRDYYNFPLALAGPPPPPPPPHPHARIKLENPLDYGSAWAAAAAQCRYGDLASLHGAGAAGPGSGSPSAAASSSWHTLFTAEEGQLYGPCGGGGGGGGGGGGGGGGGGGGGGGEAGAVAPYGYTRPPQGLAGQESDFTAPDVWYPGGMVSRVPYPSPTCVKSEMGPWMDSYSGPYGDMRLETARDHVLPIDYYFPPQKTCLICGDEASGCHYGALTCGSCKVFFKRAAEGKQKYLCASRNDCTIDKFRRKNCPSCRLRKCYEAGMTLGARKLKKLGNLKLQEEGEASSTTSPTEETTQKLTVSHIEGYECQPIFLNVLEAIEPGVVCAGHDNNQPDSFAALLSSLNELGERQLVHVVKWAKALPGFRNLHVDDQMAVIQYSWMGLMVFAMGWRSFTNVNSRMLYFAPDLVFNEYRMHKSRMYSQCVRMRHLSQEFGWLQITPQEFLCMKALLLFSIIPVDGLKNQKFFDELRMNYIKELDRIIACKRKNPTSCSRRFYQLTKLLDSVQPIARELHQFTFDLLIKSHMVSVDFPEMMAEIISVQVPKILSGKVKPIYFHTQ
Outline: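 EC50 and efficacy came from Hill fits of titrations (up to 92 uM) normalized to 30 nM R1881 as 100% and DMSO as 0%. Compound exposure was 16 h at 37 C on AR-UAS-bla HEK293 cells, with a 405/460/530 nm CCF4 fluorescence read.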

C=CC(=O)NC(C)C
inactive: Potency [1] | Potency [2] | Potency [3] | Potency [4] | Potency [5] | Potency [6] | Potency [7] | Potency [8] | Potency [9] | Potency [10] | Potency [11] | Potency [12] | Potency [13] | outcome [14] | Potency [15] | Potency [16] | outcome [17] | Potency [18]

C=CCOC(=O)CCCCCCCC
inactive: Potency [1] | Potency [2] | Potency [3] | Potency [4] | Potency [5] | Potency [6] | Potency [7] | Potency [8] | Potency [9] | Potency [10] | Potency [11] | Potency [12] | Potency [13] | outcome [14] | Potency [15] | Potency [16] | outcome [17] | Potency [18]

C(=C/c1ccccc1)/c1ccccc1
inactive: Potency [1] | Potency [2] | Potency [3] | Potency [4] | Potency [5] | Potency [6] | Potency [7] | Potency [8] | Potency [9] | Potency [10] | Potency [11] | Potency [12] | Potency [13] | outcome [14] | Potency [15] | Potency [16] | outcome [17] | Potency [18]

NCCCCCCN
inactive: Potency [1] | Potency [2] | Potency [3] | Potency [4] | Potency [5] | Potency [6] | Potency [7] | Potency [8] | Potency [9] | Potency [10] | Potency [11] | Potency [12] | Potency [13] | outcome [14] | Potency [15] | outcome [17]

CNc1ccc([N+](=O)[O-])cc1
inactive: Potency [1] | Potency [2] | Potency [3] | Potency [4] | Potency [5] | Potency [6] | Potency [7] | Potency [8] | Potency [10] | Potency [11] | Potency [12] | Potency [13] | outcome [14] | Potency [15] | Potency [16] | outcome [17] | Potency [18]

COC(=O)c1ccccc1
inactive: Potency [1] | Potency [2] | Potency [3] | Potency [4] | Potency [5] | Potency [6] | Potency [7] | Potency [8] | Potency [9] | Potency [10] | Potency [11] | Potency [12] | Potency [13] | outcome [14] | outcome [17]

C[C@@H]1CC2(OC[C@]3(C)O[C@H]23)O[C@H]2C[C@@]3(C)[C@@H]4CC[C@H]5C(C)(C)C(O[C@@H]6OC[C@@H](O)[C@H](O)[C@H]6O)CC[C@@]56C[C@@]46CC[C@]3(C)[C@@H]12 (stereo partly drawn)
inactive: Potency [1] | Potency [2] | Potency [3] | Potency [4] | Potency [5] | Potency [7] | Potency [8] | Potency [9] | Potency [10] | Potency [12] | Potency [13] | outcome [14] | outcome [17] | Potency [18]

COCCOC(=O)c1ccccc1C(=O)OCCOC
inactive: Potency [1] | Potency [2] | Potency [3] | Potency [4] | Potency [5] | Potency [6] | Potency [7] | Potency [8] | Potency [9] | Potency [10] | Potency [11] | Potency [12] | Potency [13] | outcome [14] | Potency [15] | Potency [16] | outcome [17]

CC(C=O)Cc1ccc(C(C)(C)C)cc1 (stereo not drawn)
inactive: Potency [1] | Potency [2] | Potency [3] | Potency [4] | Potency [5] | Potency [6] | Potency [7] | Potency [8] | Potency [9] | Potency [10] | Potency [11] | Potency [12] | Potency [13] | outcome [14] | Potency [15] | Potency [16] | outcome [17] | activation [19] 8.05%

Oc1c(Cl)ccc(Cl)c1Cl
inactive: Potency [1] | Potency [2] | Potency [3] | Potency [4] | Potency [5] | Potency [7] | Potency [8] | Potency [9] | Potency [10] | Potency [11] | Potency [12] | Potency [13] | Potency [15] | Potency [16] | outcome [17] | Potency [18]

Cc1ccc(C(=O)O)cc1
inactive: Potency [1] | Potency [2] | Potency [3] | Potency [4] | Potency [5] | Potency [6] | Potency [7] | Potency [8] | Potency [9] | Potency [10] | Potency [11] | Potency [12] | Potency [13] | outcome [14] | Potency [15] | Potency [16] | outcome [17]

OC/C(Br)=C(\Br)CO
inactive: Potency [1] | Potency [2] | Potency [3] | Potency [4] | Potency [5] | Potency [6] | Potency [7] | Potency [8] | Potency [10] | Potency [11] | Potency [12] | Potency [13] | outcome [14] | Potency [15] | Potency [16] | outcome [17] | Potency [18]

O=C(Cl)c1ccccc1[N+](=O)[O-]
inactive: Potency [1] | Potency [2] | Potency [3] | Potency [4] | Potency [5] | Potency [6] | Potency [7] | Potency [8] | Potency [10] | Potency [12] | Potency [13] | outcome [14] | Potency [15] | Potency [16] | outcome [17] | activation [19] 6.98%

O=Cc1ccc(Cl)cc1
inactive: Potency [1] | Potency [2] | Potency [3] | Potency [4] | Potency [5] | Potency [6] | Potency [7] | Potency [8] | Potency [9] | Potency [10] | Potency [11] | Potency [12] | Potency [13] | Potency [15] | Potency [16] | outcome [17] | activation [19] -1.22%

CCCOCC(C)OCC(C)O (stereo not drawn)
inactive: Potency [1] | Potency [2] | Potency [3] | Potency [4] | Potency [5] | Potency [6] | Potency [7] | Potency [8] | Potency [9] | Potency [10] | Potency [11] | Potency [12] | Potency [13] | outcome [14] | Potency [16] | outcome [17] | activation [19] 12.1%

O=[N+]([O-])c1cc(C(F)(F)F)ccc1Cl
inactive: Potency [1] | Potency [2] | Potency [3] | Potency [4] | Potency [5] | Potency [6] | Potency [7] | Potency [8] | Potency [9] | Potency [10] | Potency [11] | Potency [12] | Potency [13] | outcome [14] | Potency [16] | outcome [17] | activation [19] 13.2%

CCCC(C)CO (stereo not drawn)
inactive: Potency [1] | Potency [2] | Potency [3] | Potency [4] | Potency [5] | Potency [6] | Potency [7] | Potency [8] | Potency [9] | Potency [10] | Potency [11] | Potency [12] | Potency [13] | outcome [14] | Potency [15] | Potency [16] | outcome [17] | activation [19] -5.4%

CCNc1ccccc1
inactive: Potency [1] | Potency [2] | Potency [3] | Potency [4] | Potency [5] | Potency [6] | Potency [7] | Potency [8] | Potency [9] | Potency [10] | Potency [12] | Potency [13] | outcome [14] | Potency [15] | Potency [16] | outcome [17] | activation [19] 1.96%
